Unmarked numbers belong to inactive results. How the calls were made is not given here.

Chain of Pantothenate synthetase (Mycobacterium tuberculosis (strain ATCC 25618 / H37Rv)) (P9WIL5 whole entry, looked up): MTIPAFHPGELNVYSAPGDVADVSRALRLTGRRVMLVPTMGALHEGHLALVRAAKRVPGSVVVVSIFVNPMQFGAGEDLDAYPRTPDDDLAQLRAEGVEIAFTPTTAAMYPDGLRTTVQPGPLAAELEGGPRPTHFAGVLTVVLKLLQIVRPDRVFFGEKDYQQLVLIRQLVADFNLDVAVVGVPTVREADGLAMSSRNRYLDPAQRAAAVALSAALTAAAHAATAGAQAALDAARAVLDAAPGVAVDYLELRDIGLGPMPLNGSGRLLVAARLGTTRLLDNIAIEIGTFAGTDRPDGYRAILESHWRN

This test concerns the target Pantothenate synthetase (Mycobacterium tuberculosis (strain ATCC 25618 / H37Rv)) (UniProt P9WIL5). The test can be described thus: Recombinant Mtb pantothenate synthetase (PanC) inhibitors, coupled enzyme, confirmatory (AID 375).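 Further: 0% = full reaction with vehicle and 100% = no enzyme background.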 The following applies: coupled enzyme assay; at 10 µM, hits give high values.
Regarding `N#CCCN(C(=O)Nc1ccc(Cl)cc1)c1ccccc1`, the inhibition was 1%. With `O=c1[nH]c2c(s1)C(c1ccco1)C1C3CCC(C3)C1S2` (stereo not given), the inhibition was 0%. In the case of `Cc1c(Cl)cccc1Nc1ccccc1C(=O)O` it was 1%; in that of `Cc1ccc(S(=O)(=O)CCC(=O)Nc2ccc3c(c2)OCO3)cc1`, 6%; in that of `COC(=O)CN1C(=O)C2(C(C#N)=C(N)Oc3c2c(C)nn3-c2ccccc2)c2ccccc21` (stereo not given), 3%. Consider `O=S(=O)(c1ccc(Br)s1)N1CCCCC1`, for which the inhibition was 0%.

Regarding `CCCC(=O)Nc1ccccc1-c1nnn(CC(=O)Nc2ccc(OCC)cc2)n1`, the inhibition is 0%. As for `CC(C)Cc1nnc(NS(=O)(=O)c2ccc(Cl)cc2)s1`, the inhibition is 0%. The same measure for `c1ccc2c(c1)nc(NCCN1CCOCC1)c1nncn12`: 2%. In the case of `CC(C)=CC(=O)Nc1ccc(Br)cc1` it was 0%. As to `Cc1c(-n2c(CN3C(=O)c4ccccc4C3=O)nc3ccccc3c2=O)c(=O)n(-c2ccccc2)n1C`, the inhibition is 0%. In the case of `C1=C(CCNc2ncnc3c2cnn3-c2ccccc2)CCCC1` it was 6%; in that of `CC(=O)[C@H]1CC[C@H]2[C@@H]3CCC4=CC(=O)CC[C@]4(C)[C@H]3[C@H](O)C[C@]12C`, 0%. On to `CC1CCc2nn(CC(=O)Nc3ccc(F)cc3F)cc2C1` (stereo not given), for which the inhibition was 5%. Consider `CC(=O)O[C@]1(C(C)=O)CC[C@H]2[C@@H]3C=C(C)C4=CC(=O)CC[C@]4(C)[C@H]3CC[C@@]21C`, for which the inhibition is 0%. On to `COCCn1nnnc1SCC(=O)N1CCCCC1`, for which the inhibition was 0%. Consider `CCCc1nc2ccccc2c(=O)n1NC(=O)c1c(O)c2cccc3c2n(c1=O)CCC3`, for which the inhibition was 0%.

As to `COc1ccc(-n2c(=O)[nH]cc(C(=O)Nc3ccc(NC(C)=O)cc3)c2=O)cc1`, the inhibition is 6%. On to `CCCCc1ccc(NC(=O)COCC)cc1`, for which the inhibition is 0%.

Regarding `Nc1nc2n(n1)C(c1cccc(Br)c1)CC(c1ccc(F)cc1)N2` (stereo not given), the inhibition is 0%.

Turning to `NC(=O)NC(c1ccccc1)c1ccccc1F` (stereo not given), the inhibition was 3%.

As for `COC(=O)CSc1nnc(-c2ccncc2)o1`, the inhibition was 0%. With `O=c1ccn(Cc2ccccc2Cl)cc1`, the inhibition is 0%. In the case of `Nn1cc(-c2ccccc2)nc1SCC(=O)N1CCN(S(=O)(=O)c2ccccc2)CC1`, the inhibition was 0%.

For `c1ccc(-c2cn3cccnc3n2)cc1`, the inhibition is 0%. Turning to `COc1cc2c(cc1OC)-c1cc(Nc3ccc4c(c3)OCCO4)nc(=O)n1CC2`, the inhibition was 2%. Turning to `CC(=O)Nc1c2c(nn1-c1ccc(C)cc1C)CSC2`, the inhibition was 0%. Turning to `COc1cc(OC)c(C(=O)Nc2ncn[nH]2)cc1OC`, the inhibition is 0%. In the case of `O=C(O)c1ccccc1S`, the inhibition was 0%. For the molecule `Cn1c(=N)n(CC(=O)O)c2ccccc21`, the inhibition was 9%.

Consider `CCOc1ccccc1N1C(=O)c2ccc(C(=O)Nc3cccnc3)cc2C1=O`, for which the inhibition was 4%. With `Cc1ccc(C(=O)N2CCCC(c3nc4c(nnn4Cc4ccccc4)c(=O)[nH]3)C2)cc1` (stereo not given), the inhibition was 1%. On to `COc1cc(-c2noc(-c3ccccc3C(=O)NCc3ccco3)n2)cc(OC)c1OC`, for which the inhibition was 9%. For the molecule `CCn1cc(C2Nc3ccccc3C(=O)N2O)c(C)n1` (stereo not given), the inhibition is 0%. On to `O=c1[nH]c(NCc2ccccc2)nc2c1CCCC2`, for which the inhibition is 0%. Take `O=C(NCc1ccccn1)c1ccc2nc(-c3ccco3)c(-c3ccco3)nc2c1`: the inhibition was 1%. `O=C(C1CCN(c2nnc(-n3cccc3)s2)CC1)N1CCc2ccccc2C1`: the inhibition is 0%. For the molecule `O=C(CN1CCN(C(=O)c2ccccc2)CC1)Nc1ncc(Br)cc1Br`, the inhibition is 0%.

As for `O=C(Nc1ccc(S(=O)(=O)N2CCCCCC2)cc1)c1ccco1`, the inhibition is 2%.

Turning to `Cc1ccnc(N2CCN(C(=O)CSc3nc4ccccc4nc3N3CCCCC3)CC2)c1`, the inhibition was 1%.

One may read the inhibition as the change of the read-out against control, counted positive when it falls.

Values taken from PubChem BioAssay.
